MITF act: MITF TRPM1 promoter activation in melanoma cells; actives 0.75% (n = 300,000); SK-MEL-5 TRPM1-promoter luciferase, 24 h; % of positive control, neutral wells = 0; AID 588334; activation, % at 12.5 µM;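 active = mean activation of at least 80% with every replicate also reaching 80%; inconclusive = mean reaches 80% but some replicate falls short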;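 note: 0% = neutral control wells and 100% = parthenolide positive control wells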
Wnt bcat act: Wnt/beta-catenin pathway activation | Wnt/beta-catenin reporter cell assay, activator, plate reader | activation, % at 9.35 µM | actives 1.2% (n = 300,000); in the data active = activation above about 30%, passing the limit was not always enough; inconclusive = no clear call, values can overlap the other calls;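 note: 0% = neutral control wells and 100% = positive control wells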
esBAF inh: blocks esBAF chromatin remodeling in mouse ES cells; Bmi1-luciferase knock-in reporter, 24 h; 100% = twice the neutral-well signal; reporter increase, % at 12.5 µM; actives 2% (n = 350,000); in the data active = activation above about 40%; inconclusive = no clear call, values can overlap the other calls;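 note: 0% = median of the plate's neutral control wells and 100% = double that signal; a rise in the Bmi1 reporter signal indicates esBAF inhibition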
FXN GAA850 act: frataxin GAA850 promoter activation; HEK293 lucGAA850 FXN promoter luciferase reporter, 24 h; percent of 10 µM SAHA response; activation, % at 6 µM; actives 0.56% (n = 360,000);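 active = activation above the average of all compounds screened plus 3 SD, cutoff fixed separately per campaign, cut at about 7.5% in these data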;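 note: 0% = DMSO wells and 100% = 10 µM SAHA wells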
AHR activator: activators of human aryl hydrocarbon receptor. P35869. AHR-responsive luciferase reporter cells, luminescence. activation, % at 5 µM. actives 2.5% (n = 320,000). AID 2796; in the data active = activation above about 47%;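 note: 0% = vehicle wells and 100% = reference agonist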
GAA30 FXN cntr: activates GAA30 frataxin promoter, counter-screen for GAA850 activators | shares compounds with FXN GAA850 act | activation, % at 6 µM | AID 588350 | actives 66% (n = 1,900) | HEK293 lucGAA30 FXN promoter luciferase, 24 h; DMSO = 0%, 5 µM ipriflavone = 100%;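 active = mean activation above the mean of solvent-only control wells plus 3 SD, cut at about 22% in these data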;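 note: counterscreen of GAA850 promoter hits where activity marks nonselective or luminescence artifacts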
GAA850 confirm: GAA850 FXN promoter activation confirmation; activation, % at 6 µM; actives 86% (n = 1,900); HEK293 lucGAA850 FXN promoter luciferase reporter, 24 h; 100% = activation by SAHA; shares compounds with FXN GAA850 act;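 active = mean activation above a set limit taken from the primary screen, cut at about 8% in these data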;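 note: 0% = DMSO wells and 100% = 10 µM SAHA wells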
Numbers without * were called inactive; ? = inconclusive; nt = no result shown. In the library only some 4.2% were active in any assay of this set; here they are far more common.

SMILES	MITF act	Wnt bcat act	esBAF inh	FXN GAA850 act	AHR activator	GAA30 FXN cntr	GAA850 confirm
C[C@@H]1CN([C@H](C)CO)C(=O)c2cccc(NC(=O)c3cnccn3)c2O[C@H]1CN(C)C(=O)Nc1ccc2c(c1)OCO2	nt	nt	3	nt	nt	nt	nt
O=C(c1ccc(-c2cccc(Cl)c2Cl)o1)N1CCOCC1	86*	34*	39	8.8*	16	108*	39*
CCCCSc1nc2c([nH]1)c(=S)n(C)c(=O)n2C	-5	-3	nt	19*	nt	14	15*
O=C(C[C@H]1CC[C@@H]2[C@H](COC[C@@H](O)CN2C(=O)Nc2ccc(C(F)(F)F)cc2)O1)NCC1CCCCC1	nt	nt	18	nt	nt	nt	nt
O=Nc1c(-c2ccccc2)n(O)[n+]([O-])c1-c1ccccc1	nt	?	37	8.9*	nt	75*	36*
COc1cccc(/C=C/C(=O)c2ccc3c(c2)OCCO3)c1OC	nt	-1	31	7.9*	7	98*	39*
NC(CCc1ccccc1)c1csc(NC(=O)Nc2ccccc2Oc2ccccc2)n1 (stereo unspecified)	nt	0	1	11*	nt	9	16*
CC(C)c1ccc(Nc2nc(N3CCOCC3)nc(N3CCOCC3)n2)cc1	nt	-3	-5	-1	nt	nt	nt
Fc1ccc(-c2cn3cc(C(F)(F)F)cc(Cl)c3n2)cc1	39	49*	46*	8.8*	42	97*	35*
CCCN1[C@@H]2c3ccc(-c4cccnc4)c(=O)n3C[C@H]1[C@H](CO)[C@H]2C(=O)NCCc1cn(C)cn1	nt	nt	-5	nt	nt	nt	nt
O=S(=O)(N[C@@H]1CC[C@@H](CCn2cc(-c3cccc(F)c3)nn2)O[C@@H]1CO)c1ccc(Cl)cc1	nt	nt	-5	nt	nt	nt	nt
Fc1ccc(-n2cc(-c3ccccc3)c3c(=S)nc[nH]c32)cc1	3	2	24	8.5*	12	-11	14*
CCCNC(=O)c1noc2c1CCc1cc(OC)ccc1-2	63	0	20	3	-3	nt	nt
CCOC(=O)c1cc(-c2ccccc2C)nn1Cc1cc(CC)no1	58	8	39	2	3	nt	nt
O=C(CNC(=O)N1CC(=O)Nc2ccccc21)NCc1ccccc1	1	-1	-2	2	2	nt	nt
C[C@@H]1CCCCO[C@H](CN(C)CC2CC2)[C@H](C)CN([C@H](C)CO)C(=O)c2cc(NC(=O)c3ccncc3)ccc2O1	nt	nt	0	nt	nt	nt	nt
O=C(CSc1nc2ccccc2o1)NC1CCCC1	-6	-1	nt	7.6*	-1	3	2
CC(C)c1ccc(N(C(=O)c2csnn2)C(C(=O)NC(C)(C)C)c2ccncc2)cc1 (stereo unspecified)	47	nt	58*	14*	16	115*	32*
C[C@@H]1CCCCO[C@@H](CN(C)C)[C@@H](C)CN([C@@H](C)CO)C(=O)c2cc(NS(=O)(=O)c3cccs3)ccc2O1	nt	nt	1	nt	nt	nt	nt
C[C@@H](NC(=O)c1coc(=O)c(Br)c1)c1ccccc1	8	nt	8	8.8*	1	-10	5
CC(C)(C)n1nnnc1C(c1cccnc1)N(Cc1ccccc1)Cc1ccco1 (stereo unspecified)	-10	nt	-5	7.9*	1	11	9.0*
O=C(Nc1ccccc1[N+](=O)[O-])C1=C(O)CCn2c1nc1ccccc12	-4	nt	2	9.2*	7	11	16*
CC(=O)Nc1c(Br)cc2c(c1Br)Cc1cc(Br)ccc1-2	-17	0	-3	2	nt	nt	nt
COc1cc(OC)cc(C(=O)Nc2cccc3ccccc23)c1	-10	-2	-11	0	14	nt	nt
Cc1c(CCC(=O)NCC(=O)O)c(=O)oc2cc3occ(-c4ccccc4)c3cc12	-2	2	-3	9.4*	nt	2	1
Cc1c(C(=O)Nc2ccccc2)csc1-c1ccccc1	107*	59*	nt	8.5*	-5	113*	29*
CC(C)C#Cc1ccc2c(c1)O[C@H](CN(C)C(=O)c1cccnc1)[C@H](C)CN([C@H](C)CO)S2(=O)=O	nt	nt	6	nt	nt	nt	nt
Cc1noc(C)c1NC(=O)NCC[C@H]1CC[C@@H](NC(=O)Cc2cccnc2)[C@@H](CO)O1	nt	nt	1	nt	nt	nt	nt

Source: PubChem (several laboratories)
